NPR1 antag = antagonists of human natriuretic peptide receptor Npr1 | HEK293 hNpr1 GloSensor cGMP, ANP-stimulated luminescence | AID 1347048 | P16066 | Potency, µM (titrated, usually from 46.3 µM), for inactives: at the top dose activity change, negative = inhibition, actives largely listed as inhibitors | hit rate 1.6% among 76,000; calls by dose curve; also: nearly all actives have a fitted effect of over 60% in size
Target sequence (P16066 whole entry, looked up): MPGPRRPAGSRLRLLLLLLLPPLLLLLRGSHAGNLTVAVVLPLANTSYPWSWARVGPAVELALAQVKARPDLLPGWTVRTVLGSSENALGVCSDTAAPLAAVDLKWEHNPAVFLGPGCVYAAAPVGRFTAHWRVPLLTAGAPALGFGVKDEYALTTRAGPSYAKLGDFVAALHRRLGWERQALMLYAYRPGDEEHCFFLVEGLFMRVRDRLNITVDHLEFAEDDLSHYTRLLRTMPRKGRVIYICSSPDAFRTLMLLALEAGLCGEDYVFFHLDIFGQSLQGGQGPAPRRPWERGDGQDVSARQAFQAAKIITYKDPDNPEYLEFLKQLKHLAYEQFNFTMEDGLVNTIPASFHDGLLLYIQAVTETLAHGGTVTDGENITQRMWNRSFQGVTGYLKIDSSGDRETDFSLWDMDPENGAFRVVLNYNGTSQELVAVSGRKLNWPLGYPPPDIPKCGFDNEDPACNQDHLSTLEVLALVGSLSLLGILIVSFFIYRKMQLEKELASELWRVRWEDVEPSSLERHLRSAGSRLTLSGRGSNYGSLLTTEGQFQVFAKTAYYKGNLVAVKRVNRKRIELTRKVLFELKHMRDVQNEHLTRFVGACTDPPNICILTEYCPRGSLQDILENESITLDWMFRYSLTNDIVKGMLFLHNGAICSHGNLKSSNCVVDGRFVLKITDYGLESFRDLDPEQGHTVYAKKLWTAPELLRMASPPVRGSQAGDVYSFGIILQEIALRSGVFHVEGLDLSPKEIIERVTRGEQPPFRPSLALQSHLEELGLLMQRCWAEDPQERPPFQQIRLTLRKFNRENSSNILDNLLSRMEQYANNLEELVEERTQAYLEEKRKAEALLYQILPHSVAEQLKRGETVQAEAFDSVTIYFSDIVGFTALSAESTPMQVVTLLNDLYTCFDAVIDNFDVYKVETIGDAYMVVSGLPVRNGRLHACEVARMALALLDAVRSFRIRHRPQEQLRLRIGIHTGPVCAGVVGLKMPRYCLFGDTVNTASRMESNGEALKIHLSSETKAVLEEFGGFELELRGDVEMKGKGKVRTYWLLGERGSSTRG
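Compound pre-incubated 30 min at room temperature on GloSensor-loaded HEK293 cells stably carrying hNpr1 and the pGS-40F cGMP biosensor. Stimulation uses hNppA at 0.1 nM final; luminescence is taken at baseline and 20 min post-agonist.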
NIH3T3 tox = NIH 3T3 cell cytotoxicity | NIH 3T3 viability, CellTiter-Glo ATP luminescence, 48-72 h | Potency, µM (titrated, usually from 96.7 µM), for the others: at the highest dose activity change, negative = cytotoxicity, actives largely listed as inhibitors | hit rate 4.3% among 94,000 | AID 1345082; also: nearly all actives have a fitted effect of over 55% in size
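Mouse fibroblast NIH 3T3 cells, 400 per well, received compound via pintool and were incubated for 48 or 72 hr prior to CellTiter-Glo ATP luminescence measurement.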
SNCA viab count = reduces viability of HEK-293 SNCA reporter cells; HEK-293-SNCA-luc viability, GF-AFC fluorescence, 24 h; Potency, µM (titrated, usually from 57.1 µM), for the others: at the highest dose activity change, negative = cytotoxicity, usual class: cytotoxic; hit rate 0.12% among 150,000;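 also: 0% = DMSO-treated cells and -100% = medium-only wells without cells; nearly all actives have a fitted effect of over 30% in size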
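Cytotoxicity counterscreen: after 24 h compound treatment of genome-edited SNCA-luciferase HEK-293 cells, live-cell protease substrate GF-AFC read by fluorescence after 30 min; activity scaled between DMSO (0%) and medium-only (-100%), curves Hill-fitted.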
Luciferase inh = blocks purified firefly luciferase enzyme activity; purified P. pyralis luciferase, luminescence, biochemical; hit rate 2.5% among 76,000; Potency, µM (series often up to 115 µM), usual class: inhibitors; also: nearly all actives have a fitted effect of over 65% in size
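Biochemical qHTS: compound (6-point titration) added to 10uM D-luciferin plus 10uM ATP in Tris acetate pH 7.5 buffer with Mg, Tween-20 and BSA, then purified enzyme at 10nM; light output imaged.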
SNCA expr inhib = SNCA gene expression inhibition; HEK-293 SNCA-luciferase knock-in, luminescence, 24 h; Potency, µM (series often up to 57.2 µM), inactives show at the highest dose activity change, negative = inhibition, most hits filed as inhibitors; hit rate 0.17% among 140,000; AID 1671194;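 also: plate controls were DMSO cells for no effect and cell-free wells for full effect; nearly all actives have a fitted effect of over 45% in size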
HEK293 tox = HEK 293 cell cytotoxicity | HEK 293 viability, ATP luminescence (CellTiter-Glo), 48-72 h | Potency, µM (highest dose often 115 µM), for the others: top-dose activity change, negative = cytotoxicity, hits mostly inhibitors | hit rate 6.6% among 94,000 | AID 1345083; also: nearly all actives have a fitted effect of over 60% in size
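HEK 293 cells at 250 cells/well were exposed to compounds by pintool transfer for 48 or 72 hr at 37 degree Celsius, 5% CO2. Viability was read as ATP-coupled luminescence with CellTiter-Glo after 10 min at room temperature.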
* marks the source's active call; other numbers are inactive results; i = inactive; ? = inconclusive; . = not tested or not shown; ! = not confirmed by another sample; [ ] = remark or other dose. The list is not random: actives were taken first. Their share in the collection is about 7.4%. Unless noted, calls follow the shape of the dose curve; as a rule, active = well fitted curve in the direction sought with a large enough effect; inconclusive = small, poorly fitted or top-dose-only effect, or another doubt; inactive = no such curve, though single readings can be large; an effect the other way counts as inactive or inconclusive. Unless noted, % is scaled to controls: 0 for no effect and ±100 for the full control effect; potency is read from the fitted curve at half-maximal effect.

SMILES	NPR1 antag	NIH3T3 tox	SNCA viab count	Luciferase inh	SNCA expr inhib	HEK293 tox
Cc1ccc(NC(=O)c2cc3n(n2)CC(c2ccc(Cl)cc2)OC3)c(Cl)c1 (stereo unspecified)	-25.0%	-16.0%	7.0%	i	35.8%	?
Cc1cc(Cn2cc3c4c(cccc42)[C@H](CC(C)C)N[C@H](C(=O)NCc2ccccn2)C3)no1	-2.2%	?	-17.0%	i	-16.6%	31.6µM*
CNC(=O)c1cc2cc(-c3c(C)noc3C)nc(-c3ccccc3C)c2o1	0.0%[70.6 µM]	11.2µM*	-12.7%[87.6 µM]	i	53.8%[87.6 µM]	?
COC(CNc1nc(-c2ccccn2)nc2c1c(C)nn2C)c1cccs1 (stereo unspecified)	0.9%	25.1µM*	-7.5%	i	-0.9%	31.6µM*
OCC1(CCOc2ccccc2)CCN(c2nnnn2-c2ccccc2)CC1	0.3%	?	-3.3%	i	0.7%	?
CN(C)C(=O)c1cc(-c2ccccc2C(F)(F)F)nc2c1cnn2C	.	-2.5%	.	.	.	1.9%
COCCN[C@@H]1C[C@@H]2c3[nH]c4ccccc4c3C[C@@H](C(=O)OC)N2[C@H](c2ccc(Cl)c(F)c2)C1	?	14.1µM*	-3.2%	i	?	?
CCCCCNC(=O)CC(c1cccc(OC)c1OC)c1c[nH]c2c(CC)cccc12 (stereo unspecified)	0.5%	?	-5.7%	i	-18.7%	44.7µM*
Cc1cnc(CC2CCN(S(=O)(=O)c3ccc4c(c3)CCC4)C2)n1CC1CC1 (stereo unspecified)	?	?	-24.5%	i	-5.2%	50.1µM*
COc1cccc(-c2cc3c(=O)n(CCNC(=O)Cc4ccc(F)cc4)ccn3n2)c1	?	-10.1%	-2.4%	7.94µM*	21.1%	-9.7%
CC(C)(C)NC(=O)Nc1cccc(Nc2ncc(F)c(NC(C)(C)CO)n2)c1	.	.	-4.8%	.	-5.5%	.
COc1ccc(-c2ccc(NC(=O)c3cccc(Cl)c3)cc2)nn1	.	-14.0%	.	.	.	-11.8%
CC(C)CNC(=O)c1cc(-c2cc(Cl)cc(Cl)c2)c2nncn2n1	.	-27.6%	3.6%	.	8.2%	i
Cc1cccc(OCC(=O)N2CCC(c3n[nH]c(=O)n3Cc3ccc(F)cc3)CC2)c1	0.2%	20µM*	0.3%	i	-13.6%	-10.6%
O=C1CC2(CCN(C(=O)c3ccccc3F)CC2)Oc2cc(Cl)ccc21	-23.1%	?	5.6%	i	-8.3%	?
COc1ccc(C(=O)NC[C@@H]2C=C(C)[C@H](CC(=O)O)C[C@H]2C(C)C)cc1	1.7%[70.6 µM]	35.5µM*	-17.0%[87.6 µM]	i	-9.9%[87.6 µM]	-6.9%[172 µM]
COc1cc(OC)c(OC)cc1CN1CCc2nc(N3CCOCC3)[nH]c(=O)c2CC1	.	-11.7%	-0.5%	.	-12.5%	-8.3%
CCn1nccc1C(=O)N1CC(Oc2ccc(-c3noc(-c4cccnc4)n3)cc2)C1	.	?	14.9%	.	-10.9%	?
Cc1cccc2c1nc1n2[C@@H](CNCc2nc3ccccc3n2C)COC1	?	100µM*	-4.5%[87.6 µM]	i	3.1%[87.6 µM]	?
COc1cc(-c2nc(-c3c(C)noc3C)cc3cc(CN(C)C)oc23)ccn1	-13.3%[70.6 µM]	39.8µM*	-15.4%[87.6 µM]	i	3.4%[87.6 µM]	79.4µM*
Cc1nc(CN2C[C@H](C(=O)NCc3cccc(F)c3)C[C@@H]2c2ccc(F)cc2)cs1	-1.6%[70.6 µM]	?	-28.1%[87.6 µM]	i	-20.9%[87.6 µM]	89.1µM*
COc1cccc(Nc2ncc3c(n2)C(C)(C(=O)NC2CCOCC2)CC3)c1 (stereo unspecified)	-5.0%[70.6 µM]	39.8µM*	?	i	-3.8%[87.6 µM]	89.1µM*
COc1ccc(-c2nc(C(C)C)nc3c2CCN(C(=O)C(C)(C)C)CC3)cc1	4.6%	-32.6%	-25.0%	i	7.5%	?
Cc1nn(-c2cccc(Br)c2)c(C)c1[C@@H]1C=C[C@@H](NS(C)(=O)=O)C1	?	?	-29.4%[87.6 µM]	56.2µM*	128.8%[87.6 µM]	?
CC(C)Cc1cnc(C2CCCN(C(=O)OC(C)(C)C)C2)[nH]1 (stereo unspecified)	.	89.1µM*	-3.2%[87.6 µM]	.	39.2%[87.6 µM]	?
SMILES	NPR1 antag	NIH3T3 tox	SNCA viab count	Luciferase inh	SNCA expr inhib	HEK293 tox
CCN1CCN(Cc2ccc(NC(=O)c3ccc(C)c(/C=C/c4cnc5[nH]ccc5c4OC)c3)cc2C(F)(F)F)CC1	.	.	23.8µM*	.	.	.
Cc1nc(C2CC23CCN(S(=O)(=O)c2cccnc2)CC3)no1 (stereo unspecified)	.	-8.1%	5.0%	.	-7.1%	4.3%
CC(C)(C)c1ccc(C(=O)Nc2ccc(C(O)[C@H]3COCC(=O)N3Cc3ccccn3)cc2)cc1 (stereo partly specified)	-15.3%	?	-28.9%	15.8µM*	2.6%	?
Cc1cc(CNC(=O)Cc2ccc(-n3cnnn3)cc2)c2[nH]c(C)c(C)c2c1	-4.4%	20µM*	-17.3%	i	-18.5%	?
CN1CCC(N2CCC[C@@H](O)[C@H](NC(=O)c3ccc(OCc4ccccc4)cc3)C2)CC1	6.7%	?	-3.3%	i	7.7%	79.4µM*
Cc1ccc(CNC(=O)c2ccc3c(c2)CN(Cc2cccc(F)c2F)CCO3)cc1	-2.9%	?	-3.1%	i	?	79.4µM*
CC1(C(=O)NCc2ccncc2)CCCc2cnc(Nc3ccccc3F)nc21 (stereo unspecified)	0.8%[70.6 µM]	?	-11.8%[87.6 µM]	i	-26.3%[87.6 µM]	?
COc1ccc(CN2CC[C@@H](CO)N(C)c3nc(C)ccc3C2)cc1	-1.3%[70.6 µM]	-20.1%[174 µM]	-3.7%[87.6 µM]	i	-1.0%[87.6 µM]	?
CCc1nc2c(c(-c3ccc(O)cc3)n1)CCN(C(=O)NC1CCCC1)CC2	.	-27.8%	-5.5%	.	-0.1%	?
COc1cc(C)c(Sc2cnc(NC(=O)c3ccc(CNC(C)C(C)C)cc3)s2)cc1C(=O)N1CCN(C(C)=O)CC1 (stereo unspecified)	.	.	27.1µM*!	.	?	.
CC(C)(C)OC(=O)N1CCC(c2c(C(=O)N3CCN(c4ccccc4F)CC3)cnn2C(C)(C)C)CC1	.	.	-3.8%	.	-14.0%	.
O=C(Cc1ccccc1F)N1CCN(c2cc(-c3ccc(Cl)cc3)[nH]n2)CC1	0.0%	-13.9%	2.0%	i	-20.8%	-6.7%
O=C1NC2(CN(Cc3cccc4ccccc34)C2)Oc2ccccc21	3.5%[70.6 µM]	?	8.4%[87.6 µM]	i	18.6%[87.6 µM]	?
O=C1CCC(CNS(=O)(=O)Cc2ccccc2F)CCN1Cc1ccccc1 (stereo unspecified)	.	-25.1%	-14.1%	.	-8.5%	i
CC(C)NC(=O)C1CCC(=O)N1C1CCN(C(=O)C2CCC2)CC1 (stereo unspecified)	.	-23.4%	4.0%	.	-4.7%	-15.6%
Cc1ccc([S+](=O)([O-])N2CCN(Cc3ccccc3-c3ccc(C)c(Cl)c3)CC2)cc1	.	?	4.5%[12.5 µM]	.	-14.7%	?
COc1cccc(-c2cccc(C(=O)N3CCN(C(=O)c4ccccc4F)CC3)c2)c1	.	?	5.7%[12.5 µM]	.	-16.9%	?
